Calls of active or inactive are those of the source.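 How the source made its calls, unless noted: active means mean z-score across replicates of 1.96 or higher in either the MELAS or the Rieske mutant cell line; inactive means the rest.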 Where a SMILES comes first, the peptide text is derived from it. The star is where a group is joined. Cbz = O=C(OCc1ccccc1)*; CH2F = FC*

Experiment [1] can be described thus: viability loss with induced miR-34 in A549 – imaging, A549 dox-inducible miR-34, nuclei and caspase counts, primary screen (AID 1347080;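 active means compounds whose cell count with miR-34 switched on is under 0.7 times the count with it off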). Particulars: A549 miR-34 inducible, Hoechst nuclei count, 48 h.
A short description of experiment [2]: MELAS cybrid and Rieske KO viability enhancers – cell-based, MELAS cybrids, Rieske KO mouse fibroblasts, CellTiter-Glo, primary screen (AID 1508586).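 Further: z relative to plate mean and SD of compound and empty wells.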 The following applies: low glucose. In general terms: Cellular ATP, detected with luciferase, serves as a proxy for viable cell number.
[3] abbreviates: stronger effect = lower value, cell number ratio, induced over uninduced.
The mark [4] stands for this setting: measured here: relative caspase fold change +Dox/-Dox.
Setting [5] is: measured here: total cells with miR-34 induction, stronger effect = lower value.
Where [6] appears, read: measured here: total cells without miR-34 induction.
Setting [7] is: MELAS cybrid survival, CellTiter-Glo 48 h, stronger effect = higher value.
Where [8] appears, read: Rieske KO mouse fibroblast survival, CellTiter-Glo 72 h.
Further: test concentration not given here.

For `CCCC(C)NC(=O)c1ccc(Cl)c(Cl)c1` (stereo not given), the fold change is 0.868 (inactive) in experiment [1] (setting [3]) and 0.485 in experiment [1] (setting [4]). The cell count in experiment [1] (setting [5]) worked out at 8950; in experiment [1] (setting [6]) it was 10300. In addition, the z-score was -0.371 (inactive) in experiment [2] (setting [7]) and 0.701 in experiment [2] (setting [8]).
For `COC(=O)CC(NC(=O)C(C)NC(=O)C(NC(=O)OCc1ccccc1)C(C)C)C(=O)CF` (stereo not drawn) (Cbz-Val-Ala-Asp(OMe)-CH2F; configuration not given here), the fold change in experiment [1] (setting [3]) was 0.936 (inactive); in experiment [1] (setting [4]), 0.758. Moreover, the cell count in experiment [1] (setting [5]) is 8620; in experiment [1] (setting [6]), 9210. Moreover, the z-score in experiment [2] (setting [7]) was -0.172 (inactive); in experiment [2] (setting [8]), -0.115.
Regarding `Cc1cc(C)c(C=C2C(=O)Nc3ccccc32)[nH]1`, the fold change in experiment [1] (setting [3]) was 0.941 (inactive); in experiment [1] (setting [4]), 0.528. In addition, the cell count in experiment [1] (setting [5]) was found to be 5670; in experiment [1] (setting [6]), 6030. Moreover, the z-score in experiment [2] (setting [7]) is 0.363 (inactive); in experiment [2] (setting [8]), -0.0507.
With `O=C(C=Cc1ccc(O)c(O)c1)OCCc1ccccc1`, the fold change in experiment [1] (setting [3]) is 1.02 (inactive); in experiment [1] (setting [4]) it was 0.387. Moreover, the figures for the cell count in experiment [1] (setting [5]) and in experiment [1] (setting [6]) were 7430 and 7300, respectively. The z-score is -0.587 (inactive) in experiment [2] (setting [7]) and -2.25 in experiment [2] (setting [8]).
Regarding `NC1CC1c1ccc(-c2cccc(O)c2)cc1` (stereo not given), the fold change in experiment [1] (setting [3]) was 0.891 (inactive); in experiment [1] (setting [4]) it was 0.382. For the same compound, the cell count in experiment [1] (setting [5]) stood at 7530; in experiment [1] (setting [6]), 8450. The values for the z-score in experiment [2] (setting [7]) and in experiment [2] (setting [8]) were -0.398 (inactive) and 0.0465, respectively.
Turning to `CCOc1ccc(Cc2cc(C3OC(CO)C(O)C(O)C3O)ccc2Cl)cc1` (stereo not given), the fold change is 0.916 (inactive) in experiment [1] (setting [3]) and 0.801 in experiment [1] (setting [4]). The cell count in experiment [1] (setting [5]) worked out at 7650; in experiment [1] (setting [6]), 8340. Besides, the z-score in experiment [2] (setting [7]) is 0.52 (inactive); in experiment [2] (setting [8]) it was -0.097.
Turning to `CC(NC(=O)C(C#N)=Cc1cccc(Br)n1)c1ccccc1` (stereo not given), the fold change in experiment [1] (setting [3]) was 1.21 (inactive); in experiment [1] (setting [4]), 0.817. The cell count in experiment [1] (setting [5]) was determined as 1620; in experiment [1] (setting [6]), 1340. The z-score in experiment [2] (setting [7]) was 0.502 (inactive); in experiment [2] (setting [8]), 0.371.
As to `O=C(c1cccc(Cl)c1F)N1CCN(Cc2cccc(Nc3nccs3)n2)CC1`, the fold change is 0.822 (inactive) in experiment [1] (setting [3]) and 4.5 in experiment [1] (setting [4]). Moreover, the cell count came out at 2250 in experiment [1] (setting [5]) and 2740 in experiment [1] (setting [6]). Besides, the z-score in experiment [2] (setting [7]) is -0.421 (inactive); in experiment [2] (setting [8]), -0.143.
With `C[C@]12C=CC(=O)N[C@@H]1CC[C@@H]1[C@H]2CC[C@]2(C)C(C(=O)Nc3cc(C(F)(F)F)ccc3C(F)(F)F)CC[C@@H]12` (stereo not given in full), the fold change in experiment [1] (setting [3]) was 0.962 (inactive); in experiment [1] (setting [4]) it was 0.927. The cell count was determined as 6640 in experiment [1] (setting [5]) and 6910 in experiment [1] (setting [6]). The figures for the z-score in experiment [2] (setting [7]) and in experiment [2] (setting [8]) were -0.568 (inactive) and 0.0125, respectively.
Consider `CCn1cc(NC(=S)Nc2cc(Cl)ccc2OC)c(C(N)=O)n1`, for which the fold change is 0.929 (inactive) in experiment [1] (setting [3]) and 0.479 in experiment [1] (setting [4]). Also, the cell count was 8480 in experiment [1] (setting [5]) and 9130 in experiment [1] (setting [6]). For the same compound, the figures for the z-score in experiment [2] (setting [7]) and in experiment [2] (setting [8]) were -0.357 (inactive) and 0.0626, respectively.
As to `CCOC1OC(=O)CC1NC(=O)C1CCCN1C(=O)C(NC(=O)c1ccc(N)c(Cl)c1)C(C)(C)C` (stereo not given), the fold change is 0.983 (inactive) in experiment [1] (setting [3]) and 0.559 in experiment [1] (setting [4]). The cell count in experiment [1] (setting [5]) is 8140; in experiment [1] (setting [6]), 8280. The z-score in experiment [2] (setting [7]) was -0.153 (inactive); in experiment [2] (setting [8]), 0.0351.
Consider `C=C[C@]1(C)CC(OC(=O)CSC(C)(C)CNC(=O)C(N)C(C)C)[C@@]2(C)C(C)CC[C@]3(CCC(=O)[C@H]32)C(C)C1O` (stereo not given in full), for which the fold change was 0.851 (inactive) in experiment [1] (setting [3]) and 1.9 in experiment [1] (setting [4]). In addition, the cell count in experiment [1] (setting [5]) turned out to be 6360; in experiment [1] (setting [6]), 7470. Besides, the figures for the z-score in experiment [2] (setting [7]) and in experiment [2] (setting [8]) were 6.17 (active) and 2.78, respectively.
On to `CC1OC(Oc2c(-c3cc(O)c(O)c(O)c3)oc3cc(O)cc(O)c3c2=O)C(O)C(O)C1O` (stereo not given), for which the figures for the fold change in experiment [1] (setting [3]) and in experiment [1] (setting [4]) were 0.976 (inactive) and 1.01, respectively. The cell count came out at 8230 in experiment [1] (setting [5]) and 8430 in experiment [1] (setting [6]). For the same compound, the figures for the z-score in experiment [2] (setting [7]) and in experiment [2] (setting [8]) were -0.43 (inactive) and -0.277, respectively.
In the case of `COc1cc(C=CC(=O)N2CCN(CC(=O)N3CCCC3)CC2)cc(OC)c1OC`, the fold change in experiment [1] (setting [3]) was 0.989 (inactive); in experiment [1] (setting [4]) it was 0.412. For the same compound, the cell count came out at 8470 in experiment [1] (setting [5]) and 8570 in experiment [1] (setting [6]). Besides, the z-score in experiment [2] (setting [7]) is -0.177 (inactive); in experiment [2] (setting [8]) it was -0.0197.
Consider `CC(C)(O)CCC(O)[C@](C)(O)C1CC[C@@]2(O)C3=CC(=O)[C@@H]4CC(O)C(O)C[C@]4(C)[C@@H]3CC[C@]12C` (stereo not given in full), for which the fold change in experiment [1] (setting [3]) was 0.992 (inactive); in experiment [1] (setting [4]) it was 0.932. Also, the cell count is 10200 in experiment [1] (setting [5]) and 10300 in experiment [1] (setting [6]). Further, the z-score in experiment [2] (setting [7]) was -0.354 (inactive); in experiment [2] (setting [8]), 0.685.
In the case of `O=C(NC1CCN(CCCCC2(C(=O)NCC(F)(F)F)c3ccccc3-c3ccccc32)CC1)c1ccccc1-c1ccc(C(F)(F)F)cc1`, the fold change in experiment [1] (setting [3]) was 1.05 (inactive); in experiment [1] (setting [4]), 0.667. In addition, the cell count in experiment [1] (setting [5]) turned out to be 3960; in experiment [1] (setting [6]) it was 3780. The z-score in experiment [2] (setting [7]) is -0.492 (inactive); in experiment [2] (setting [8]), -0.827.
For `COc1cc(C2c3cc4c(cc3C(O[C@@H]3O[C@@H]5COC(C)O[C@H]5C(O)C3O)[C@H]3COC(=O)[C@H]23)OCO4)cc(OC)c1O` (stereo not given in full), the values for the fold change in experiment [1] (setting [3]) and in experiment [1] (setting [4]) were 0.94 (inactive) and 1.28, respectively. The cell count in experiment [1] (setting [5]) came to 2100; in experiment [1] (setting [6]) it was 2240. Besides, the z-score was -0.7 (inactive) in experiment [2] (setting [7]) and -0.559 in experiment [2] (setting [8]).
Turning to `C[C@@]12CCC3=C4CCC(=O)C=C4CC[C@H]3[C@@H]1CC[C@@]2(O)CC#N`, the fold change was 0.908 (inactive) in experiment [1] (setting [3]) and 0.868 in experiment [1] (setting [4]). Besides, the cell count in experiment [1] (setting [5]) was 7270; in experiment [1] (setting [6]) it was 8010. For the same compound, the z-score in experiment [2] (setting [7]) was -0.385 (inactive); in experiment [2] (setting [8]), 0.301.
As to `C=C1C(=O)OC2C=C(C)CCC=C(C)CCC12` (stereo not given), the fold change in experiment [1] (setting [3]) was 0.92 (inactive); in experiment [1] (setting [4]), 0.847. Besides, the figures for the cell count in experiment [1] (setting [5]) and in experiment [1] (setting [6]) were 7130 and 7760, respectively. The values for the z-score in experiment [2] (setting [7]) and in experiment [2] (setting [8]) were -0.398 (inactive) and -0.0875, respectively.
As for `CC1CC=CC=CC=CC=CC(O[C@@H]2OC(C)C(O)C(N)C2O)C[C@@H]2O[C@](O)(CC(O)C[C@H]3OC3C=CC(=O)O1)CC(O)C2C(=O)O` (stereo not given in full), the fold change in experiment [1] (setting [3]) is 0.876 (inactive); in experiment [1] (setting [4]), 1.14. Moreover, the figures for the cell count in experiment [1] (setting [5]) and in experiment [1] (setting [6]) were 7260 and 8280, respectively. Moreover, the z-score in experiment [2] (setting [7]) is -0.47 (inactive); in experiment [2] (setting [8]) it was -0.427.

The values above are taken from PubChem BioAssay.
